This is an account of results in PubChem BioAssay (EPA / NIEHS).

A word on the AC50: it is the concentration giving half of the maximal activity seen.

Assay [1] is described as follows: VALA_TUBHUV_Agonist_CellCount: Viability Assessment in the VALA Sciences human Umbilical Vein Endothelial Tubule Formation (TUBHUV) Agonism Assay (AID 2284309; active means hit-call score of the fitted dose curve at least 0.9, where 1 is the maximum). The essentials:
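Viability endpoint by fluorescent imaging of fixed nuclear/CD31-stained HUVEC–HDF co-cultures. Readout is cell count, fitted upward against 0.1% DMSO. Compound exposure was 72 h in 10 ng/ml VEGF, after 3-day co-culture priming.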

A short description of assay [2]: VALA_TUBHUV_Antagonist_CellCount: Viability Assessment in the VALA Sciences human Umbilical Vein Endothelial Tubule Formation (TUBHUV) Antagonism Assay (AID 2284310; active means hit-call score of the fitted dose curve at least 0.9, where 1 is the maximum). The essentials: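 Read-out is imaged cell count after nuclear and CD31 staining, fitted against 0.1% DMSO vehicle. Compounds were added for 3 days, in 10 ng/ml VEGF assay medium, to HUVEC–HDF co-cultures pre-grown 3 days.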

Assay [3] in a line: VALA_TUBIPS_Agonist_TubuleLength: VALA Sciences human iPS-derived Endothelial Tubule Formation (TUBIPS) Agonism Assay (AID 2284311; active means hit-call score of the fitted dose curve at least 0.9, where 1 is the maximum). The essentials:
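Agonist-mode readout is the gain in imaged tubule length versus DMSO baseline. It was measured by fluorescence high-content imaging 72 h after dosing human iPSC-derived endothelial cells.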

The nature of assay [4]: VALA_TUBIPS_Antagonist_TubuleLength: VALA Sciences human iPS-derived Endothelial Tubule Formation (TUBIPS) Antagonist Assay (AID 2284313; active means hit-call score of the fitted dose curve at least 0.9, where 1 is the maximum). Summed up:
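Tubule length was quantified by high-content imaging of CD31- and nuclear-stained cells, with 0.1% DMSO as neutral and 100 uM suramin as inhibition control. Compounds were applied for 3 days, in 10 ng/ml VEGF, to cultures pre-grown 3 days.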

The nature of assay [5]: VALA_MIGHUV2_Bcatenin: VALA Sciences human Umbilical Vein Endothelial Cell Migration (MIGHUV) Assay, Nuclear Translocation of beta-Catenin after Recovery (AID 2284315; active means hit-call score of the fitted dose curve at least 0.9, where 1 is the maximum). The essentials: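 Nuclear beta-catenin imaged by immunofluorescence with Hoechst counterstain in fixed HUVEC, 24 h after scratch wounding and chemical addition. Six-point concentration-response in triplicate; activity scored as signal increase over 0.1% DMSO vehicle.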

Assay [6] in a line: VALA_MIGHUV2_CellCount: Viability Assessment in the VALA Sciences human Umbilical Vein Endothelial Cell Migration (MIGHUV) Assay, Area of Scratch Wound after Recovery (AID 2284314; active means hit-call score of the fitted dose curve at least 0.9, where 1 is the maximum). Summed up: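 Viability read-out: Hoechst-stained nuclei counted by fluorescence imaging after a 24 h recovery period in fixed, scratched HUVEC plates. Compound was dosed within 30 min of scratching at six concentrations (triplicate); DMSO at 0.1 % served as baseline.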

Assay [7] is described as follows: IUF_NPC2c_oligodendrocyte_migration_120hr: Leibniz Research Institute for Environmental Medicine (IUF) 120-hour Neural Progenitor Cell Migration Assay for Oligodendrocyte Migration (NPC2c) (AID 2284297).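 Further: O4-positive oligodendrocyte migration distance divided by radial glia migration distance.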 Summed up: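 Using fetal brain neural progenitor spheres differentiating in N2 medium at 37C, compounds were present for 120 h. Oligodendrocyte migration distance, normalized to radial glia migration, was measured from imaged O4 staining.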

Assay [8] can be described thus: IUF_NPC2a_radial_glia_migration_120hr: Leibniz Research Institute for Environmental Medicine (IUF) 120-hour Neural Progenitor Cell Migration Assay for Radial Glia Migration (NPC2a) (AID 2284298). Summed up: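 Exposure of 0.3 mm primary hNPC spheres runs day 0 to 120 h with a half-volume medium change at day 3. Fixed cells get Hoechst staining; high-content analysis of nuclear positions yields radial glia migration distance per well, compared against DMSO controls.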

Assay [9] is described as follows: IUF_NPC2a_radial_glia_migration_72hr: Leibniz Research Institute for Environmental Medicine (IUF) 72-hour Neural Progenitor Cell Migration Assay for Radial Glia Migration (NPC2a) (AID 2284299). Summed up: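 Spheres of human primary neural progenitors migrate on poly-D-lysine/laminin under compound exposure at 37C, 5% CO2. The 72 h radial glia migration distance comes from brightfield images, measured manually.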

Assay [10] is described as follows: IUF_NPC2b_neuronal_migration_120hr: Leibniz Research Institute for Environmental Medicine (IUF) 120-hour Neural Progenitor Cell Migration Assay for Neuron Migration (NPC2b) (AID 2284300). Summed up:
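Fetal human NPC spheres migrate on PDL/laminin during 120 h compound treatment; neuronal migration distance, glia-normalized, scored versus DMSO control.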

A short description of assay [11]: IUF_NPC3_neuronal_differentiation_120hr: Leibniz Research Institute for Environmental Medicine (IUF) 120-hour Neuronal Differentiation Assay (NPC3) (AID 2284301). Summed up: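 Neuronal differentiation of primary human neural progenitors measured by high-content imaging: percent TUBB3+ of Hoechst+ nuclei within migrated area at 120 h, seven-point serial dilution plus solvent control, gain or loss relative to DMSO.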

Assay [12] in a line: IUF_NPC4_neurite_length_120hr: Leibniz Research Institute for Environmental Medicine (IUF) 120-hour Neuronal Morphology Assay for Neurite Length (NPC4) (AID 2284302). The essentials: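 Neurons from differentiating human fetal neural progenitor spheres are scored for average neurite length after five days of compound exposure. Fitting uses DMSO as negative control.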
The nature of assay [13]: IUF_NPC5_oligodendrocyte_differentiation_120hr: Leibniz Research Institute for Environmental Medicine (IUF) 120-hour Oligodendrocyte Differentiation Assay (NPC5) (AID 2284304; active means hit-call score of the fitted dose curve at least 0.9, where 1 is the maximum;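 further: primary human fetal neural progenitor spheres plated to migrate and differentiate; share of O4-positive cells among Hoechst nuclei found by CNN image analysis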). The essentials: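 After plating on poly-D-lysine/laminin, fetal-derived hNPC spheres differentiated for 120 h at 37C in compound-containing N2 medium, refreshed by half on day 3. O4 immunostaining over Hoechst nuclei in the migration zone gave oligodendrocyte percentage relative to DMSO.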

Assay [14] can be described thus: IUF_NPC4_neurite_area_120hr: Leibniz Research Institute for Environmental Medicine (IUF) 120-hour Neuronal Morphology Assay for Neurite Area (NPC4) (AID 2284305; active means hit-call score of the fitted dose curve at least 0.9, where 1 is the maximum). Summed up:
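Endpoint at 120 h: automated imaging of TUBB3/Hoechst-stained differentiating human neural progenitor spheres, neurite area per neuron from skeletonization. DMSO solvent control, not above 0.1%, set the baseline; medium was half-replaced on day 3.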

Assay [15] is described as follows: IUF_NPC2-5_cytotoxicity_72hr: Cytotoxicity Assessment at 72 hours in the Leibniz Research Institute for Environmental Medicine (IUF) Neural Progenitor Cell Migration and Differentiation Assay for Cytotoxicity (NPC2-5) (AID 2284306; active means hit-call score of the fitted dose curve at least 0.9, where 1 is the maximum;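 further: LDH release into supernatant measured by resorufin fluorescence marking membrane damage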). Summed up:
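Primary human neural progenitor spheres migrate and differentiate on laminin. Compound is present from the start of differentiation, with DMSO kept at or below 0.1%. At 72 h, supernatant LDH is quantified fluorometrically, with values fitted in the positive direction.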

The nature of assay [16]: IUF_NPC2-5_cytotoxicity_120hr: Cytotoxicity Assessment at 120 hours in the Leibniz Research Institute for Environmental Medicine (IUF) Neural Progenitor Cell Migration and Differentiation Assay (NPC2-5) (AID 2284307; active means hit-call score of the fitted dose curve at least 0.9, where 1 is the maximum). Summed up:
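Membrane-integrity loss is quantified by LDH in supernatant after five days of exposure of migrating, differentiating human fetal NPC spheres; seven serially diluted concentrations are tested with DMSO kept at or below 0.1%.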

Assay [17] in a line: IUF_NPC2-5_cell_number_120hr: Cell Number Assessment at 120 hours in the Leibniz Research Institute for Environmental Medicine (IUF) Neural Progenitor Cell Migration and Differentiation Assay (NPC2-5) (AID 2284308).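 Further: count of Hoechst-stained nuclei in migration zone around plated human neural progenitor spheres.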 The essentials:
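Seven-point serial dilutions plus solvent control were applied to plated 0.3 mm hNPC spheres at differentiation start, with medium half-replaced at day 3. Nuclei positive for Hoechst in the migration zone were enumerated at 120 h.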

Assay [18] in a line: IUF_NPC2-5_viability_120hr: Viability Assessment at 120 hours in the Leibniz Research Institute for Environmental Medicine (IUF) Neural Progenitor Cell Migration and Differentiation Assay (NPC2-5) (AID 2284312). The essentials:
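Human fetal (GW 16-19) neural progenitor spheres of 0.3 mm were plated on poly-D-lysine/laminin in N2 differentiation medium and exposed from day 0 for 120 h, with half-medium refresh at day 3. Viability was read as alamar blue resazurin-to-resorufin fluorescence against DMSO.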

Assay [19] is described as follows: VALA_MIGHUV2_WoundArea: VALA Sciences human Umbilical Vein Endothelial Cell Migration (MIGHUV) Assay, Area of Scratch Wound after Recovery (AID 2284316; active means hit-call score of the fitted dose curve at least 0.9, where 1 is the maximum). The essentials:
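Wound-area endpoint read by fluorescence imaging of Hoechst-stained nuclei after a 24 h recovery period following scratch of HUVEC monolayers (9000 cells/well). Chemicals dosed within 30 min post-scratch, triplicate 6-point series, 0.1% DMSO vehicle; Cytochalasin D positive control.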

Read-out in assay [20]: TIMP metallopeptidase inhibitor 1 (TIMP1), TIMP1 (gene 7076)
In words: BSK_MyoF_TIMP1: BioMAP Diversity Plus: MyoF Assay for TIMP metallopeptidase inhibitor 1 (TIMP1) Biomarker Activity (AID 2284269). The settings on record: primary human lung fibroblasts. Summed up:
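TIMP-1 levels were determined by ELISA in human lung fibroblasts treated for 24 h. DMSO served as negative control and baseline for upward curve fitting.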

Structures are written as SMILES. Results filed as inconclusive are left out. Calls of active or inactive are those of the source. How the source made its calls, unless noted: active means hit-call score of the fitted dose curve at least 0.9, where 1 is the maximum; inactive means score below 0.9.

On to `N[C@@H](Cc1cc(I)c(Oc2ccc(O)c(I)c2)c(I)c1)C(=O)O`, for which the molecule was called inactive in [1], in assay [2], in assay [3], in assay [4] and in [5].

With `CC(C)CCCCCCc1ccc(O)cc1`, the call in assay [1], in assay [3], in [4] and in assay [6] was inactive.

Regarding `Cc1nn(C)c(Oc2ccccc2)c1C=NOCc1ccc(C(=O)OC(C)(C)C)cc1`, the AC50 was 12.5 µM (active) in assay [7]; 5.23 µM (active) in assay [8]; 2.48 µM (active) in [9]; 6.63 µM (active) in assay [10]; 5.04 µM (active) in assay [17]. Further, the result in [11], in assay [12], in [13], in assay [14], in [15] and in assay [16] was inactive. For the same molecule, the call in assay [18] was inactive.

`CC(C)(c1ccc(O)cc1)c1ccc(O)cc1`: the result in assay [7], in assay [8], in assay [9], in assay [10], in assay [11] and in assay [12] was inactive. For the same molecule, the molecule was classed as inactive in [13], in assay [14], in assay [15], in [16], in assay [17] and in assay [1]. The molecule was called inactive in [2], in assay [3], in assay [18], in assay [4], in assay [6] and in assay [5]. Moreover, the result in [19] was inactive.

Consider `CCCN(CCC)C(=O)SCC`, for which the outcome in assay [7], in assay [8], in assay [9], in assay [10], in assay [11] and in [12] was inactive. The molecule was classed as inactive in [13], in assay [14], in assay [15], in [16], in assay [17] and in [18].

Take `CCN(CC)C(=O)c1cccc(C)c1`: the molecule was called inactive in assay [7], in assay [8], in [9], in assay [10], in assay [11] and in assay [12]. Besides, the molecule was classed as inactive in assay [13], in assay [14], in [15], in assay [16], in assay [17] and in assay [18].

In the case of `C#CCOC(=O)[C@@H](C)Oc1ccc(Oc2ncc(Cl)cc2F)cc1`, the call in assay [7], in [8], in assay [9], in assay [10], in assay [11] and in assay [12] was inactive. Also, the call in assay [14], in assay [15], in assay [16], in assay [17] and in assay [18] was inactive.

For the molecule `S=C([S-])NCCNC(=S)[S-].[Mn+2]`, the call in [7], in assay [8], in assay [9], in assay [10], in assay [11] and in [12] was inactive. Besides, the molecule was classed as inactive in assay [13], in assay [14], in assay [15], in assay [16], in assay [17] and in assay [18].

Regarding `N#CSCSc1nc2ccccc2s1`, the AC50 in assay [20] is 11.4 µM (active).

Consider `S=C(S)NCCNC(=S)S.[Mn+2].[S-]C([S-])=NCCN=C([S-])[S-].[Zn+2]`, for which the molecule was classed as inactive in [7], in assay [8], in assay [9], in assay [10], in assay [11] and in assay [12]. Further, the call in assay [13], in [14], in [15], in assay [16], in [17] and in [1] was inactive. Besides, the molecule was classed as inactive in assay [3], in [18], in assay [4], in assay [5] and in assay [19].

On to `CSC(=O)c1cccc2nnsc12`, for which the result in [7], in assay [8], in assay [9], in assay [10], in assay [11] and in assay [12] was inactive. For the same molecule, the molecule was classed as inactive in assay [13], in [14], in assay [15], in [16], in assay [17] and in [18].

For `COCCO`, the outcome in assay [20] was inactive.

For the molecule `O=C(O)c1ccccc1`, the outcome in assay [7], in assay [8], in [9], in assay [10], in assay [11] and in assay [12] was inactive. The molecule was called inactive in [13], in assay [14], in assay [15], in assay [16], in [17] and in assay [18].

For `CCC(C)OC(=O)N1CCCCC1CCO` (stereo unspecified), the result in assay [20] was inactive.
